Laboratory results as given in PubChem BioAssay (NCI).
The panel holds about 79,000 compounds, 15% with a hit somewhere; the sample as a whole holds those more often. Unmarked numbers belong to inactive results. Calls of active or inactive are those of the source. Cut-off read from the data, not from the text of the source: active = growth inhibition above about 70%; inactive = the rest.

Experiments:
[1] = NCI Yeast Anticancer Drug Screen. Data for the rad50 strain (AID 155);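 note: 0% = growth of vehicle-only cultures of the same strain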; conditions: S. cerevisiae rad50 strain growth inhibition, active compounds read high
How it was run: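 Genetically altered yeast (DNA repair pathway); compound treatment; growth inhibition vs vehicle ctrl.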

[2] = NCI Yeast Anticancer Drug Screen. Data for the mec2-1 strain (AID 157); conditions: S. cerevisiae mec2-1 strain, active compounds read high
How it was run: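 Using mec2-1 yeast: add compound, measure growth, express inhibition versus vehicle-treated cultures.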

[3] = NCI Yeast Anticancer Drug Screen. Data for the sgs1 mgt1 strain (AID 161);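 note: 0% = growth of cultures given vehicle only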; conditions: S. cerevisiae sgs1 mgt1 strain, active compounds read high
How it was run: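 This yeast growth screen uses a strain with defined DNA-repair lesions; compound-treated growth is compared with vehicle-treated growth.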

[4] = NCI Yeast Anticancer Drug Screen. Data for the cln2 rad14 strain (AID 165);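 note: 0% = growth equal to vehicle treated cultures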; conditions: S. cerevisiae cln2 rad14 strain, active compounds read high
How it was run: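 Yeast strain cln2 rad14, bearing defects in cell cycle control and DNA repair, serves as the test system; values reflect growth inhibition compared with vehicle.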

[5] = NCI Yeast Anticancer Drug Screen. Data for the bub3 strain (AID 167); conditions: S. cerevisiae bub3 mutant strain, active compounds read high
How it was run: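 Yeast carrying a defined mutation is treated with each compound, and growth is compared with that of vehicle-exposed cells to give inhibition.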

[6] = NCI Yeast Anticancer Drug Screen. Data for the mlh1 rad18 strain (AID 175); conditions: S. cerevisiae mlh1 rad18 strain growth inhibition, active compounds read high
How it was run: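 Steps: expose repair-defective yeast to compound; measure growth; express inhibition against vehicle-treated controls.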

[7] = at 5.0 µM (retest, dose inferred, filed as 0.5)
[8] = at 50.0 µM (retest, dose inferred, filed as 5.0)

Compound	growth inhibition [1, 7] [%]	growth inhibition [1, 8]	growth inhibition ([1]; at 50.0 µM)	growth inhibition [2, 7] [%]	growth inhibition [2, 8]	growth inhibition ([2]; at 50.0 µM) [%]	growth inhibition [3, 7] [%]	growth inhibition [3, 8]	growth inhibition ([3]; at 50.0 µM)	growth inhibition [4, 7] [%]	growth inhibition [4, 8]	growth inhibition ([4]; at 50.0 µM) [%]	growth inhibition [5, 7] [%]	growth inhibition [5, 8]	growth inhibition ([5]; at 50.0 µM)	growth inhibition [6, 7] [%]	growth inhibition [6, 8]	growth inhibition ([6]; at 50.0 µM)
CC(=O)Nc1ccc2c(c1)/C(=N/O)c1ccccc1-2	-5	76% (active)	67.2%	-11	90% (active)	42	-1	89% (active)	74.9% (active)	-11	56%	64.5	-3	77% (active)	72.4% (active)	17	92% (active)	77.3% (active)
CC(C)N(C(=O)c1ccc(Cl)c(Cl)c1)C(C)C	-15	-14%	-0.55%	-14	4%	10.8	-1	0%	15.1%	29	-26%	13.4	6	-25%	9.2%	-12	0%	-5.65%
COC(=O)c1[nH]c(=O)c(C#N)c(C(=O)OC)c1C(=O)c1ccc2ccccc2c1	-1	31%	80.8% (active)	-2	20%	10.9	-1	25%	67.6%	7	32%	20.3	7	41%	24.6%	12	44%	80.8% (active)
C=CC[C@]1(C(C)C(OC(C)=O)c2ccc3c(c2)OCO3)C[C@@H](OC)C=CC1=O (some centres not stated)	10	98% (active)	10.5%	10	98% (active)	-0.85	10	98% (active)	-0.2%	-3	98% (active)	-12.7	4	98% (active)	1.4%	9	98% (active)	40%
